The text below walks through data of PubChem BioAssay (NCATS).

Molecules are shown by their SMILES. Inconclusive results are not listed. A call without a number means that no potency is given here. Active and inactive are the calls of the source. Calls follow the shape of the dose curve; as a rule, active = well fitted inhibition curve with a large enough effect; inconclusive = small, poorly fitted or top-dose-only effect; inactive = flat fitted curve, though single readings scatter.
Potency is read from the fitted curve at half-maximal effect.

The first assay deals with CP256. Kind of assay: qHTS profiling for inhibitors of Plasmodium falciparum proliferation (AID 504749). Also: nearly all actives have a fitted effect of over 60% in size. Particulars: P. falciparum in erythrocytes, SYBR Green DNA, 72 h; series mostly up to 28.7 µM. The essentials:
(§1)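 Readout was DNA-dye fluorescence from lysed cultures, ex 485/em 535 nm. Parasitized red cells had grown 72 h with compound; data scaled between 0.29 uM artemisinin and DMSO wells and corrected using vehicle-only plates.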
In general terms: qHTS replaces the single test concentration by a dilution series.
For the compound `C#C[C@]1(O)CC[C@H]2[C@@H]3CCc4cc(OC)ccc4[C@H]3CC[C@@]21C`, the Potency entry is “inactive”.

Regarding `CCCCNC(=O)NS(=O)(=O)c1ccc(N)cc1`, the Potency result was “inactive”.

Regarding `Nc1ccc(C(=O)NCC(=O)O)cc1`, the Potency result was “inactive”.

With `OC1C(O)C(O)C(O)C(O)C1O` (stereo not given), the Potency result is “inactive”.

On to `O=S(=O)(O)c1ccc(O)cc1`, for which the Potency entry was “inactive”.

Consider `COc1cc(C(=O)NCc2ccc(OCCN(C)C)cc2)cc(OC)c1OC`, for which the Potency entry was “inactive”.

In the case of `COc1cc(C)nc(-n2nc(C)cc2OC)n1`, the Potency result was “inactive”.

As to `CC(=O)Oc1ccc(C)cc1`, the Potency result is “inactive”.

Take `CC(=O)NC(=O)c1ccccc1O`: the Potency result is “inactive”.

In the case of `FC(F)(F)C(F)(F)C(F)(F)C(F)(F)C(F)(F)C(F)(F)C(F)(F)C(F)(F)Br`, the Potency result is “inactive”.

On to `c1ccc(-c2nc[nH]c2-c2ccccc2)cc1`, for which the Potency entry was “inactive”.

For the compound `CCNC(=O)NCc1cccc(Cl)c1`, the Potency result was “inactive”.

Turning to `O=C(O)Cc1csc(-c2ccc(Cl)cc2)n1`, the Potency result is “inactive”.

As for `Nc1nc(-c2ccccc2)c(Br)c(=O)[nH]1`, the Potency result was “inactive”.

For the compound `O=c1[nH]c(=O)n([C@H]2C[C@H](O)[C@@H](CO)O2)cc1F`, the Potency result was “inactive”.

As to `CC(=O)Nc1ncc([N+](=O)[O-])s1`, the Potency entry was “inactive”.

Regarding `Cc1cccc(C)c1NC(=O)CN1CCCCCC1`, the Potency entry is “inactive”.

Take `CC[C@H](c1ccc(O)cc1)[C@@H](CC)c1ccc(O)cc1`: the Potency entry is “inactive”.

As to `Cc1c(-c2ccccc2)oc2c(C(=O)OCCN3CCCCC3)cccc2c1=O`, the Potency result was “inactive”.

Consider `CCCCCCCCCCCCCCCCO`, for which the Potency result was “inactive”.

In the case of `Oc1ccccc1C=NCc1ccccc1`, the Potency result was “inactive”.

As to `CCN(CC)CCNC(=O)COc1ccc(OC)cc1`, the Potency result was “inactive”.

`COc1cc(N)c(Cl)cc1C(=O)NC1CCN(Cc2ccccc2)CC1`: the Potency entry was “inactive”.

`Cc1cc(NS(=O)(=O)c2ccc(N)cc2)nc(C)n1`: the Potency entry is “inactive”.

In the case of `CC(=O)OC[C@H]1O[C@@H](n2ncc(=O)[nH]c2=O)[C@H](OC(C)=O)[C@@H]1OC(C)=O`, the Potency result is “inactive”.

For the compound `CCOc1ccccc1OCCN[C@H](C)Cc1ccc(OC)c(S(N)(=O)=O)c1`, the Potency result was “inactive”.

As to `O=C(NCCc1c[nH]c2ccccc12)c1cccnc1`, the Potency entry is “inactive”.

For `Cc1ccccc1OCC(O)CO` (stereo not given), the Potency entry is “inactive”.

`Cc1cc(C)cc(OCC2CNC(=O)O2)c1` (stereo not given): the Potency entry was “inactive”.

Regarding `CCOc1cc(OCC)c(C(=O)CCC(=O)O)cc1OCC`, the Potency result was “inactive”.

For `N#CCC(=O)NN`, the Potency entry is “inactive”.

For the compound `O=C(O)C(Cc1cc(I)c(O)c(I)c1)c1ccccc1` (stereo not given), the Potency entry is “inactive”.

As to `CCCCCCCC/C=C\CCCCCCCCN`, the Potency entry is “inactive”.

On to `CC1=C(C(=O)O)N2C(=O)[C@@H](NC(=O)[C@H](N)c3ccccc3)[C@H]2SC1`, for which the Potency entry is “inactive”.

`CCN(CC)CCNc1ccc(CO)c2sc3ccccc3c(=O)c12`: the Potency was 1.78 µM (active).

For the compound `Cl/C(=C\n1cncn1)c1ccc(Cl)cc1Cl`, the Potency result is “inactive”.

As to `CCCCCCCCCCCCCCCC(=O)O`, the Potency result is “inactive”.

Regarding `CC(C)CCCC(C)N` (stereo not given), the Potency result was “inactive”.

Take `CCOC(=O)c1ccc(N)cc1`: the Potency entry is “inactive”.

With `Cc1c[nH]c2ccccc12`, the Potency result is “inactive”.

The next assay deals with CP260. The assay is described as above. Particulars: P. falciparum in erythrocytes, SYBR Green DNA, 72 h; series mostly up to 28.7 µM. The essentials:
as §1
Take `C#C[C@]1(O)CC[C@H]2[C@@H]3CCc4cc(OC)ccc4[C@H]3CC[C@@]21C`: the Potency result was “inactive”.

As for `CCCCNC(=O)NS(=O)(=O)c1ccc(N)cc1`, the Potency result was “inactive”.

On to `Nc1ccc(C(=O)NCC(=O)O)cc1`, for which the Potency result was “inactive”.

For the compound `OC1C(O)C(O)C(O)C(O)C1O` (stereo not given), the Potency entry was “inactive”.

As to `O=S(=O)(O)c1ccc(O)cc1`, the Potency result is “inactive”.

With `COc1cc(C(=O)NCc2ccc(OCCN(C)C)cc2)cc(OC)c1OC`, the Potency result was “inactive”.

Consider `COc1cc(C)nc(-n2nc(C)cc2OC)n1`, for which the Potency result is “inactive”.

Regarding `CC(=O)Oc1ccc(C)cc1`, the Potency entry was “inactive”.

Take `CC(=O)NC(=O)c1ccccc1O`: the Potency entry is “inactive”.

For `FC(F)(F)C(F)(F)C(F)(F)C(F)(F)C(F)(F)C(F)(F)C(F)(F)C(F)(F)Br`, the Potency result is “inactive”.

With `c1ccc(-c2nc[nH]c2-c2ccccc2)cc1`, the Potency entry was “inactive”.

As for `CCNC(=O)NCc1cccc(Cl)c1`, the Potency result is “inactive”.

As to `O=C(O)Cc1csc(-c2ccc(Cl)cc2)n1`, the Potency result is “inactive”.

`Nc1nc(-c2ccccc2)c(Br)c(=O)[nH]1`: the Potency entry was “inactive”.

As to `O=c1[nH]c(=O)n([C@H]2C[C@H](O)[C@@H](CO)O2)cc1F`, the Potency result was “inactive”.

Take `CC(=O)Nc1ncc([N+](=O)[O-])s1`: the Potency result is “inactive”.

`Cc1cccc(C)c1NC(=O)CN1CCCCCC1`: the Potency result is “inactive”.

Turning to `CC[C@H](c1ccc(O)cc1)[C@@H](CC)c1ccc(O)cc1`, the Potency entry was “inactive”.

For the compound `Cc1c(-c2ccccc2)oc2c(C(=O)OCCN3CCCCC3)cccc2c1=O`, the Potency result was “inactive”.

`CCCCCCCCCCCCCCCCO`: the Potency result was “inactive”.

As for `Oc1ccccc1C=NCc1ccccc1`, the Potency entry is “inactive”.

For `CCN(CC)CCNC(=O)COc1ccc(OC)cc1`, the Potency entry is “inactive”.

In the case of `COc1cc(N)c(Cl)cc1C(=O)NC1CCN(Cc2ccccc2)CC1`, the Potency result was “inactive”.

Turning to `Cc1cc(NS(=O)(=O)c2ccc(N)cc2)nc(C)n1`, the Potency result is “inactive”.

As to `CC(=O)OC[C@H]1O[C@@H](n2ncc(=O)[nH]c2=O)[C@H](OC(C)=O)[C@@H]1OC(C)=O`, the Potency entry was “inactive”.

On to `CCOc1ccccc1OCCN[C@H](C)Cc1ccc(OC)c(S(N)(=O)=O)c1`, for which the Potency entry is “inactive”.

Take `O=C(NCCc1c[nH]c2ccccc12)c1cccnc1`: the Potency result is “inactive”.

As for `Cc1ccccc1OCC(O)CO` (stereo not given), the Potency entry was “inactive”.

Regarding `Cc1cc(C)cc(OCC2CNC(=O)O2)c1` (stereo not given), the Potency result is “inactive”.

For the compound `CCOc1cc(OCC)c(C(=O)CCC(=O)O)cc1OCC`, the Potency result was “inactive”.

`N#CCC(=O)NN`: the Potency result is “inactive”.

As to `O=C(O)C(Cc1cc(I)c(O)c(I)c1)c1ccccc1` (stereo not given), the Potency entry is “inactive”.

For `CCCCCCCC/C=C\CCCCCCCCN`, the Potency result is “inactive”.

For the compound `CC1=C(C(=O)O)N2C(=O)[C@@H](NC(=O)[C@H](N)c3ccccc3)[C@H]2SC1`, the Potency result was “inactive”.

`CCN(CC)CCNc1ccc(CO)c2sc3ccccc3c(=O)c12`: the Potency is 0.794 µM (active).

Consider `Cl/C(=C\n1cncn1)c1ccc(Cl)cc1Cl`, for which the Potency entry was “inactive”.

On to `CCCCCCCCCCCCCCCC(=O)O`, for which the Potency entry was “inactive”.

For the compound `CC(C)CCCC(C)N` (stereo not given), the Potency result was “inactive”.

In the case of `CCOC(=O)c1ccc(N)cc1`, the Potency result is “inactive”.

For `Cc1c[nH]c2ccccc12`, the Potency result was “inactive”.
